Source: PubChem BioAssay (NCI)
Compounds without any hit were thinned out: in the full panel of roughly 79,000, 15% have a hit. Active and inactive are the calls of the source. Cut-off read from the data, not from the text of the source: active = growth inhibition above about 70%; inactive = the rest.

Assays:
[1] = NCI Yeast Anticancer Drug Screen. Data for the rad52 strain (AID 147);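 note: 0% = growth of vehicle-treated control cultures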; conditions: S. cerevisiae rad52 mutant growth inhibition, active compounds read high
Summary of the method: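 Inhibition of yeast growth, referenced to vehicle controls, was the measured output for a strain with defective DNA damage repair.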

[2] = NCI Yeast Anticancer Drug Screen. Data for the wt1 strain (AID 149);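 note: 0% = growth of vehicle-treated wt1 cultures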; conditions: S. cerevisiae wt1 strain (SPY 50644) growth inhibition, active compounds read high
Summary of the method: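 Compounds are added to wt1 yeast cultures. Growth is then measured. Inhibition is expressed relative to vehicle-treated controls.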

[3] = NCI Yeast Anticancer Drug Screen. Data for the rad50EPP+ strain (AID 151);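 note: 0% = growth of vehicle-treated control cultures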; conditions: S. cerevisiae rad50 mutant strain, active compounds read high
Summary of the method: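 Genetically defined yeast (rad50EPP+, DNA damage repair alteration) is grown with compound, and inhibition of growth is expressed relative to vehicle-treated controls.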

[4] = NCI Yeast Anticancer Drug Screen. Data for the mgt1 strain (AID 153); conditions: S. cerevisiae mgt1 mutant growth inhibition, active compounds read high
Summary of the method: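 In the mgt1 strain, test compounds were added and growth inhibition was determined relative to vehicle-treated controls.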

[5] = NCI Yeast Anticancer Drug Screen. Data for the rad50 strain (AID 155);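 note: 0% = growth of vehicle-only cultures of the same strain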; conditions: S. cerevisiae rad50 strain growth inhibition, active compounds read high
Summary of the method: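 Inhibition values express reduced yeast growth in compound-treated cultures relative to vehicle-treated controls.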

[6] = NCI Yeast Anticancer Drug Screen. Data for the mec2-1 strain (AID 157); conditions: S. cerevisiae mec2-1 strain, active compounds read high
Summary of the method: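 Each compound was tested on mec2-1 yeast, a strain altered in DNA damage repair or cell cycle control. Growth inhibition is reported relative to vehicle.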

[7] = NCI Yeast Anticancer Drug Screen. Data for the rad14 strain (AID 159);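 note: 0% = growth of vehicle-treated control cultures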; conditions: S. cerevisiae rad14 strain growth inhibition, active compounds read high
Summary of the method: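 A mutant yeast strain defective in DNA damage repair is treated with compound; inhibition of its growth is scored against untreated, vehicle-exposed cultures.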

[8] = NCI Yeast Anticancer Drug Screen. Data for the sgs1 mgt1 strain (AID 161);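 note: 0% = growth of cultures given vehicle only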; conditions: S. cerevisiae sgs1 mgt1 strain, active compounds read high
Summary of the method: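 Inhibition of yeast growth, normalised to vehicle-treated controls, is reported for a strain bearing genetic alterations in DNA damage repair.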

[9] = NCI Yeast Anticancer Drug Screen. Data for the CLN2oe strain (AID 163);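 note: 0% = growth of vehicle-only control cultures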; conditions: S. cerevisiae CLN2oe strain, active compounds read high
Summary of the method: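 First, the altered yeast strain was treated with each compound; second, its growth was measured; finally, inhibition was derived by comparison with vehicle controls.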

[10] = NCI Yeast Anticancer Drug Screen. Data for the cln2 rad14 strain (AID 165);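 note: 0% = growth equal to vehicle treated cultures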; conditions: S. cerevisiae cln2 rad14 strain, active compounds read high
Summary of the method: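 Test compounds were added to cln2 rad14 yeast cultures; inhibition of growth was then determined by comparison with vehicle treatment.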

[11] = NCI Yeast Anticancer Drug Screen. Data for the bub3 strain (AID 167); conditions: S. cerevisiae bub3 mutant strain, active compounds read high
Summary of the method: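 Steps: expose the mutant yeast strain to compound; grow alongside vehicle-treated cultures; measure growth; express inhibition against the vehicle cultures.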

[12] = NCI Yeast Anticancer Drug Screen. Data for the wt2 strain (AID 169);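 note: 0% = growth of vehicle-treated yeast cultures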; conditions: S. cerevisiae wt2 strain growth inhibition, active compounds read high
Summary of the method: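 The panel's yeast strains carry defined changes in DNA repair or cell cycle genes. Each strain is grown with compound, and growth loss is scored relative to vehicle.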

[13] = NCI Yeast Anticancer Drug Screen. Data for the mlh1 rad18 strain (AID 175); conditions: S. cerevisiae mlh1 rad18 strain growth inhibition, active compounds read high
Summary of the method: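 Inhibition values reflect reduced growth of mutant yeast versus vehicle-treated controls following compound exposure; the mutations affect DNA damage repair.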

[14] = NCI Yeast Anticancer Drug Screen. Data for the rad18 strain (AID 177); conditions: S. cerevisiae rad18 mutant growth inhibition, active compounds read high
Summary of the method: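 Steps: expose repair-mutant yeast to compound; measure growth; express as inhibition relative to vehicle control.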

[15] = at 5.0 µM (retest, dose inferred, filed as 0.5)
[16] = at 50.0 µM (retest, dose inferred, filed as 5.0)

Measured: growth inhibition

CCCC(=O)Oc1c(C)cc([N+](=O)[O-])cc1[N+](=O)[O-]
inactive: [1]; at 1.2 µM 4% | [1]; at 3.7 µM 26% | [2]; at 1.2 µM 1% | [2]; at 3.7 µM 0% | [3]; at 1.2 µM 35% | [4]; at 1.2 µM 3% | [4]; at 3.7 µM 11% | [4]; at 11.0 µM 56% | [5]; at 1.2 µM 4% | [5]; at 3.7 µM 25% | [5]; [15] 14% | [6]; at 1.2 µM -1% | [6]; at 3.7 µM 21% | [6]; [15] 33% | [7]; at 1.2 µM 1% | [7]; at 3.7 µM 14% | [8]; [15] 39% | [9]; at 1.2 µM -11% | [9]; at 3.7 µM -2% | [10]; [15] -1% | [11]; at 1.2 µM 12% | [11]; at 3.7 µM 42% | [11]; [15] 40% | [12]; at 1.2 µM 2% | [12]; at 3.7 µM 4% | [13]; [15] 18% | [14]; at 1.2 µM 5% | [14]; at 3.7 µM 20%
active: [1]; at 11.0 µM 99% | [1]; at 33.0 µM 97% | [1]; at 100.0 µM 99% | [2]; at 11.0 µM 98% | [2]; at 33.0 µM 99% | [2]; at 100.0 µM 99% | [3]; at 3.7 µM 77% | [3]; at 11.0 µM 94% | [3]; at 33.0 µM 99% | [3]; at 100.0 µM 99% | [4]; at 33.0 µM 99% | [4]; at 100.0 µM 86% | [5]; at 11.0 µM 98% | [5]; at 33.0 µM 99% | [5]; [16] 99% | [5]; at 50.0 µM 99.4% | [5]; at 100.0 µM 99% | [6]; at 11.0 µM 99% | [6]; at 33.0 µM 99% | [6]; [16] 100% | [6]; at 50.0 µM 99.3% | [6]; at 100.0 µM 99% | [7]; at 11.0 µM 96% | [7]; at 33.0 µM 99% | [7]; at 100.0 µM 99% | [8]; [16] 99% | [8]; at 50.0 µM 99.4% | [9]; at 11.0 µM 94% | [9]; at 33.0 µM 99% | [9]; at 100.0 µM 99% | [10]; [16] 97% | [10]; at 50.0 µM 93.5% | [11]; at 11.0 µM 98% | [11]; at 33.0 µM 99% | [11]; [16] 99% | [11]; at 50.0 µM 99.5% | [11]; at 100.0 µM 99% | [12]; at 11.0 µM 98% | [12]; at 33.0 µM 99% | [12]; at 100.0 µM 99% | [13]; [16] 99% | [13]; at 50.0 µM 99.1% | [14]; at 11.0 µM 98% | [14]; at 33.0 µM 99% | [14]; at 100.0 µM 99%

Cc1cccc2c1nc1ccc(Cl)cc1[n+]2C
inactive: [1]; at 1.2 µM 0% | [1]; at 3.7 µM 9% | [2]; at 1.2 µM -1% | [2]; at 3.7 µM 4% | [2]; at 11.0 µM 41% | [3]; at 1.2 µM -4% | [3]; at 3.7 µM 4% | [3]; at 11.0 µM 64% | [4]; at 1.2 µM 0% | [4]; at 3.7 µM 7% | [4]; at 11.0 µM 59% | [5]; at 1.2 µM 2% | [5]; at 3.7 µM 9% | [5]; [15] 11% | [6]; at 1.2 µM 1% | [6]; at 3.7 µM 18% | [6]; [15] 3% | [7]; at 1.2 µM 2% | [7]; at 3.7 µM 8% | [7]; at 11.0 µM 57% | [8]; [15] 26% | [9]; at 1.2 µM -5% | [9]; at 3.7 µM -4% | [10]; [15] 4% | [11]; at 1.2 µM 0% | [11]; at 3.7 µM 10% | [11]; [15] 0% | [12]; at 1.2 µM -2% | [12]; at 3.7 µM 2% | [13]; [15] 25% | [14]; at 1.2 µM 25% | [14]; at 3.7 µM 62%
active: [1]; at 11.0 µM 79% | [1]; at 33.0 µM 98% | [1]; at 100.0 µM 97% | [2]; at 33.0 µM 97% | [2]; at 100.0 µM 96% | [3]; at 33.0 µM 93% | [3]; at 100.0 µM 95% | [4]; at 33.0 µM 98% | [4]; at 100.0 µM 98% | [5]; at 11.0 µM 84% | [5]; at 33.0 µM 96% | [5]; [16] 96% | [5]; at 50.0 µM 98% | [5]; at 100.0 µM 97% | [6]; at 11.0 µM 85% | [6]; at 33.0 µM 96% | [6]; [16] 96% | [6]; at 50.0 µM 98.8% | [6]; at 100.0 µM 97% | [7]; at 33.0 µM 97% | [7]; at 100.0 µM 97% | [8]; [16] 97% | [8]; at 50.0 µM 98.8% | [9]; at 11.0 µM 89% | [9]; at 33.0 µM 96% | [9]; at 100.0 µM 95% | [10]; [16] 95% | [10]; at 50.0 µM 96.5% | [11]; at 11.0 µM 82% | [11]; at 33.0 µM 95% | [11]; [16] 94% | [11]; at 50.0 µM 98% | [11]; at 100.0 µM 96% | [12]; at 11.0 µM 92% | [12]; at 33.0 µM 97% | [12]; at 100.0 µM 95% | [13]; [16] 95% | [13]; at 50.0 µM 98.3% | [14]; at 11.0 µM 91% | [14]; at 33.0 µM 97% | [14]; at 100.0 µM 96%
